Laboratory results: PubChem BioAssay (NCI)
About 83,000 compounds went through this panel and 20% of them were active in at least one assay; those are over-represented in the sample as a whole.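 Method: cells in 96-well plates; compound added at one concentration; 48 h incubation; percent growth measured; values under 10 scored active.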 Unmarked numbers belong to inactive results. Active and inactive are the calls of the source.

Columns and labels:
Experiment in all cases: NCI-60 one-dose screen, 48 h (100 = growth as untreated, 0 = no growth, -100 = all killed)
HCT-15 colon = details: 10 µM unless noted
HT29 colon = details: 10 µM unless noted
SNB-75 CNS = details: 10 µM unless noted
SNB-19 CNS = details: 10 µM unless noted
U251 CNS = details: 10 µM unless noted
PC-3 prostate = details: 10 µM unless noted
UACC-62 melanoma = details: 10 µM unless noted
LOX IMVI melanoma = details: 10 µM
SK-MEL-28 melanoma = details: 10 µM unless noted
SK-MEL-5 melanoma = details: 10 µM unless noted

Row | SMILES | growth (HCT-15 colon) [%] | growth (HT29 colon) | growth (SNB-75 CNS) | growth (SNB-19 CNS) | growth (U251 CNS) | growth (PC-3 prostate) [%] | growth (UACC-62 melanoma) | growth (LOX IMVI melanoma) | growth (SK-MEL-28 melanoma) [%] | growth (SK-MEL-5 melanoma)
1 | Nc1ccc(F)c(Cl)c1F | 111 | 108% | 89.3% | 110% | 116% | 84.1 | 103% | 95.3% | 109 | –
2 | NC(CSSCC(N)C(=O)O)C(=O)O (stereo unspecified) | 34.5 | 5.05% (active) | -3.17% (active) | -6.03% (active) | 27% | 27.3 | -19.3% (active) | 18.2% | 18.5 | –
3 | OCCOc1ccc(-c2cc(-c3ccccn3)nc(-c3ccccn3)c2)cc1 | 19.1 | 4.07% (active) | 24.1% | 20.6% | 4.7% (active) | 20.1 | -44.8% (active) | -29.6% (active) | – | –
4 | C=CCc1cc(OC)c(OC)c(OC)c1 | 99.1 | 98% | 101% | 103% | 102% | 100 | 97.4% | 102% | 115 | –
5 | Cc1c(Cl)cccc1N=C=S | 107 | 104% | 70.6% | 93.5% | 106% | 89.6 | 97.4% | 103% | 132 | –
6 | C/C=C/C1OCC(CC)C(CCC)O1 (stereo unspecified) | 111 | 105% | 90.2% | 99.7% | 104% | 98.9 | 101% | 113% | 112 | –
7 | Cc1ccc2[nH]c3ccccc3c2c1 | 79.6 | 102% | 98.4% | 105% | 96.2% | 89.1 | 98.4% | 97% | 111 | –
8 | CCCCOC(=O)c1ccccc1O | 104 | 111% | 85.9% | 102% | 100% | 101 | – | 100% | 113 | 104%
9 | OCCc1ccc(Cl)cc1 | 102 | 99.9% | 86.5% | 96.5% | 92.3% | 95.5 | – | 100% | 108 | 103%
10 | NNC(=O)c1ccccc1N | 110 | 106% | 87.9% | 114% | 106% | 101 | – | 105% | 117 | 107%
11 | CC(=O)C[n+]1ccc(C)cc1Sc1ccccc1C | 97.1 | 99.1% | 76% | 91.1% | 93.3% | 91.8 | – | 86.6% | 104 | 92%
12 | C=CCS(C)(=O)=O | 102 | 97.1% | 94.1% | 101% | 90.4% | 101 | – | – | 106 | 104%
13 | CCC(=O)Oc1c(C)cc(O)c2ccccc12 | 91.1 | 106% | 86.4% | 108% | – | 59 | 67.3% | 75% | 119 | 82%
14 | C=C(C)[C@@H]1CC[C@]2(CO)CC[C@]3(C)[C@H](CC[C@@H]4[C@@]5(C)CC[C@H](O)C(C)(C)[C@@H]5CC[C@]43C)[C@@H]12 | 89.7 | 46.2% | 3.72% (active) | 48% | – | 38.7 | 60.5% | 32.2% | – | -60.5% (active)
15 | C(=C\c1ccncc1)/c1ccncc1 | 96.3 | 99% | 89.6% | 94.5% | 97.1% | – | 90.1% | 94.2% | 104 | 101%
16 | CCN1CCCC(N2c3ccccc3Sc3ccccc32)C1 (stereo unspecified) | 102 | 89.3% | 92.8% | 110% | 94.6% | – | 104% | 91.2% | 105 | 97%
17 | Oc1ccc2ccccc2c1CN1CCOCC1 | 107 | 110% | 95.6% | 110% | – | 99.9 | 111% | 115% | 107 | 113%
18 | CCN(CC)CCCC(C)NC(=S)N/N=C(\C)c1ccccn1 (stereo unspecified) | 32.7 | 35.8% | 61.9% | 45.7% | 37.2% | – | 22.3% | 39.3% | 67.5 | 37.8%
19 | COc1ccc(C2CC(c3ccccc3)=Nc3ccccc3S2)cc1 (stereo unspecified) | 98.3 | 92.8% | 80.7% | 93.8% | – | 82.7 | 97.9% | 95% | 98.4 | 94.2%
20 | O=Cc1ccc(Cl)c(Cl)c1 | 110 | 106% | 88.4% | 111% | 104% | – | 102% | 95% | 107 | 110%
21 | C=C(C)COc1ccc(C(C)(C)C)cc1 | 108 | 99.2% | 94% | 103% | 88.5% | – | – | 101% | 108 | 104%
22 | CCN(C(C)=O)c1ccc([N+](=O)[O-])cc1 | 109 | 104% | 108% | 101% | 90.8% | – | 97.5% | 98.6% | 106 | 96.2%
23 | NNC(=O)CCCCl | 104 | 112% | 95% | 121% | 98.3% | – | 103% | 91.3% | 110 | 102%
24 | Nc1ccn(C2OC(CO)C(O)C2F)c(=O)n1 (stereo unspecified) | 95.8 | 79% | 79.5% | 90.5% | 78.6% | – | 77.7% | 79.6% | 60.5 | 92.5%
25 | CCCCCCCCCCCCCCCCCCSC(=N)N | 66.6 | 28.4% | 88.6% | 89.2% | 72.3% | – | 77.6% | 52.7% | 93.5 | 98.3%
26 | Nc1ccccc1SC1CC(=O)N(c2ccc(Cl)c(Cl)c2)C1=O (stereo unspecified) | 118 | 96.2% | 79.9% | 96.6% | 103% | – | 87.6% | 98.5% | 108 | 104%
27 | C=CCOc1ccc(Cl)cc1Cl | 104 | 112% | 90.3% | 114% | – | 88.2 | 92.7% | 99.6% | 115 | 108%
28 | CC(C)=CCC[C@@H](C)[C@H]1CC[C@@]2(C)C3=C(CC[C@]12C)[C@@]1(C)CC[C@H](O)C(C)(C)[C@@H]1CC3 | 97.9 | 90.1% | 92.7% | 105% | 99.2% | – | 101% | 103% | 104 | 104%
29 | C/C(O)=C(/C=N\C(=S)Nc1ccc(S(=O)(=O)Nc2nccs2)cc1)C(=O)Nc1ccccc1C | 102 | 116% | 89% | 92.7% | – | 84.9 | 81.8% | 92% | 110 | 93%
30 | CC(=O)c1cccc(N(C)S(=O)(=O)c2ccc(C)cc2)c1 | 57.2 | 72.1% | 81.6% | 96.8% | 87.4% | – | 96% | 82.3% | 93.6 | 90.1%
